The values that follow come from PubChem BioAssay (EPA / NIEHS).

Structures are written as SMILES. Records with an inconclusive call do not appear. Calls of active or inactive are those of the source. The calls were made as follows, unless noted: active = hit-call score of the fitted dose curve at least 0.9, where 1 is the maximum; inconclusive = response in the unintended direction; inactive = score below 0.9.

Experiment [1] deals with Thyroperoxidase (TPO), gene 54314. Briefly: CCTE_Simmons_AUR_rTPO: CCTE's Amplex UltraRed Assay for Thyroperoxidase (TPO) Inhibition, Simmons Lab (AID 2283662).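 As to AC50: potency for loss of signal meaning inhibition of peroxidase activity.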 Put shortly: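 Rat thyroid microsomes (5 ug protein) with 25 uM Amplex UltraRed and 300 uM H2O2 in 200 mM phosphate buffer, 30 min at 37C in dark; fluorescence 544/590 nm. Eight concentrations, 5 nM–87.5 uM final, 0.5% DMSO, triplicate biological replicates.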

Experiment [2] is described as follows: CCTE_Simmons_CellTiterGLO_HEK293T: Viability Assessment in CCTE's Assays for Thyroperoxidase (TPO) Inhibition, Simmons Lab (AID 2283665).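 As to AC50: cells exposed to compound for 24 h before readout; actives reduce ATP signal below DMSO vehicle meaning cytotoxicity.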 Summed up:
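HEK293T, 10 000 cells/well, DMEM + 1% FBS; 8-pt titration 5 nM–87.5 uM [final], 0.5% DMSO; 24 hr, 37C, 5% CO2; CellTiter-Glo luminescence; n=3 biological replicates.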
On the technique in general: Cellular ATP, detected with luciferase, serves as a proxy for viable cell number.

For experiment [3], the target named is Luciferin 4-monooxygenase (Photinus pyralis) (UniProt P08659). As to the kind of experiment: CCTE_Simmons_QuantiLum_inhib_2: CCTE's Firefly Luciferase Inhibition Assay, Simmons Lab (AID 2283767).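 As to AC50: potency for inhibitors that lower luciferase luminescence relative to DMSO.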 Put shortly: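 Luminescence loss relative to DMSO vehicle defines inhibition; detection reagent containing 150 uM D-luciferin and 147 uM dATP (final, pH 7.8) is injected immediately before each read. Enzyme is preincubated with an 8-point titration (5 nM–87.5 uM final) for 30 min at 37C.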
Chain of Luciferin 4-monooxygenase (Photinus pyralis) (P08659 whole entry, looked up): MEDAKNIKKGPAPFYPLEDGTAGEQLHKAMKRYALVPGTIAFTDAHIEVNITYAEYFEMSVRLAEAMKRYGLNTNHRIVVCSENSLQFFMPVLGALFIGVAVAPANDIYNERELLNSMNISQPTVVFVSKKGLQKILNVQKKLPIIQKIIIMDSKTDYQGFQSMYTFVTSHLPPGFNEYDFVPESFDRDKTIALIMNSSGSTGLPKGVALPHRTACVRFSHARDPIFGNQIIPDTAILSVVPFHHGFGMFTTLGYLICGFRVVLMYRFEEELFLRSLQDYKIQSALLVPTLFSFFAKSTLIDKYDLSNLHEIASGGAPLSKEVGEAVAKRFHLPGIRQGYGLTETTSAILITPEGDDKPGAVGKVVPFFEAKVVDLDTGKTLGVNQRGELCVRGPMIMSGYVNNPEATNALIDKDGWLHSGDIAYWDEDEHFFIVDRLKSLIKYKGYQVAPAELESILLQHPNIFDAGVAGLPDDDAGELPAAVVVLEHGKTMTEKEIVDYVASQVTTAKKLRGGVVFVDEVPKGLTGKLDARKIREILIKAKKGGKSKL

The nature of experiment [4]: ACEA_AR_antagonist_AUC_viability: ACEA Biosciences xCELLigence Real-Time Cell Analysis on Androgen Receptor Antagonism for Viability (AID 2283776).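 Also: hits lower the growth signal relative to DMSO meaning cytotoxicity.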 Summed up: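 22Rv1 human prostate cancer cells were seeded on electrode plates, monitored overnight, then exposed to eight 1:4 dilutions from 100 uM final. Impedance-based growth kinetics at 80 h gave an AUC viability endpoint normalized to DMSO.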

Experiment [5] in a line: ACEA_ER_AUC_viability: ACEA Biosciences xCELLigence Real-Time Cell Analysis on Estrogen Receptor Agonism for Viability (AID 2283782).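 Also: continuous compound exposure with impedance area under curve over 80 h; hit means loss of impedance signal meaning reduced cell growth or viability.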 Put shortly:
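T-47D human breast cells in phenol red-free RPMI1640 with 10% charcoal-stripped FBS were dosed with an 8-point 1:4 dilution series from 100 uM top final concentration, in duplicate. Impedance-based growth was followed for 80 h; AUC analysed versus DMSO.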

Experiment [6] in a line: CEETOX_H295R_MTT_cell_viability: Viability Assessment in the CeeTox HT-H295R MTT Assay (AID 2283718; active = hit-call score of the fitted dose curve at least 0.9, where 1 is the maximum; inactive = score below 0.9). Summed up:
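H295R cells prestimulated 48 h with 10 uM forskolin, then exposed 48 h to test chemical (0.1% DMSO final). Viability by MTT (0.5 mg/ml, 4 h, 37 C), absorbance 570/650 nm; percent change versus DMSO, bidirectional fit.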

Experiment [7] in a line: STM_H9_OrnCyssISnorm_ratio: Stemina devTOX quickPredict H9 human embryonic stem cell (hESC)-based Assay for Ornithine (ORN):Cystine (CYSS) Ratio (AID 2283714). Put shortly:
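Undifferentiated H9 hESCs were exposed to compound for 72h with media and chemical replaced every 24h. Final 24-h conditioned media were deproteinized and analysed by UPLC-HRMS. ORN and CYSS peak areas were normalized to C13 internal standards and the ratio taken versus 0.1% DMSO.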

The nature of experiment [8]: ACEA_AR_agonist_AUC_viability: ACEA Biosciences xCELLigence Real-Time Cell Analysis on Androgen Receptor Agonism for Viability (AID 2283775).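 As to AC50: viability read 80 hours after compound addition.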 Put shortly:
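Real-time impedance tracking of 22Rv1 growth, readings every 5 min for 5 h then hourly; area-under-curve viability endpoint at 80 hours, relative to DMSO. Compounds at eight concentrations, 1:4 steps, top 100 uM, n = 2.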

The target of a further experiment is AR (gene 367) (UniProt P10275). As to the kind of experiment: ACEA_AR_agonist_80hr: ACEA Biosciences xCELLigence Real-Time Cell Analysis on Androgen Receptor Agonism for Proliferation (AID 2283783).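 Also: hits increase impedance growth signal above DMSO baseline.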 Put shortly:
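22Rv1 human prostate cancer cells were seeded after preconditioning in assay medium and monitored overnight, then dosed in an eight-point 1:4 dilution series from 100 uM (≤0.5% DMSO). Impedance-based growth was read at 80 h, gain-of-signal versus DMSO.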

Chain of AR (gene 367) (P10275 whole entry, looked up): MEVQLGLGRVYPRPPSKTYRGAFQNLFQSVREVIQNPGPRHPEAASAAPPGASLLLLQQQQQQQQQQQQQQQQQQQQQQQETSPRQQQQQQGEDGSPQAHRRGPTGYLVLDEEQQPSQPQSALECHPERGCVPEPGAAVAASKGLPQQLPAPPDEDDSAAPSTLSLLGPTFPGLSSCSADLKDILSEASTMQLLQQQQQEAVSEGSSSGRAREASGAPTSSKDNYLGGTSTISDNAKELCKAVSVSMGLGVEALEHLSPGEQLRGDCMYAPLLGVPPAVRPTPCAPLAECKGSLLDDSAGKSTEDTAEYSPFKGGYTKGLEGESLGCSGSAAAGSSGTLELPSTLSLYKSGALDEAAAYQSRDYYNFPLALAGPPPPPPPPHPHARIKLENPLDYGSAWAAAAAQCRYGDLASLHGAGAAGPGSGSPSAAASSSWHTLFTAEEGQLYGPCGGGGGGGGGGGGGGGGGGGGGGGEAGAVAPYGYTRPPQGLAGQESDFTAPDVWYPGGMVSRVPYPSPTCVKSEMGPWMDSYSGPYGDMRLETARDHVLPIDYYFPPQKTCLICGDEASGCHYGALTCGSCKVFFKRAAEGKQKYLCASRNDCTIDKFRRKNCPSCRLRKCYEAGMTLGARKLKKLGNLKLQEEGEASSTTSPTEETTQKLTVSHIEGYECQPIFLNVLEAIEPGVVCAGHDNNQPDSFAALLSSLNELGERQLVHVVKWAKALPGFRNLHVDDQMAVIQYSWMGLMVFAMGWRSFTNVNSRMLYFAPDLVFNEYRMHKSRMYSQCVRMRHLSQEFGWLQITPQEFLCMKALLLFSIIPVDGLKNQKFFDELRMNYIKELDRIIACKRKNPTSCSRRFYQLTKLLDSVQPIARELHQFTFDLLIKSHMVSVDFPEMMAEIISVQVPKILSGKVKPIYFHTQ

`Cc1ccc(N/N=c2\c(=O)cc/c(=N/Nc3ccc(S(=O)(=O)O)cc3)c2=O)c(C)c1`: the AC50 in experiment [1] is 28.9 µM (active); in [2] it was 76.6 µM (active); in experiment [3], 53.8 µM (active); in experiment [4] it was 8.3 µM (active). Besides, the outcome in experiment [5] was inactive.

With `C1=CCCC1`, the result in [6] and in [5] was inactive.

In the case of `CCOC(=O)c1ccccc1C(=C1C=C(Br)C(=O)C(Br)=C1)c1cc(Br)c(O)c(Br)c1`, in experiment [7], the half-maximal activity concentration (AC50) is 3.9 µM (active).

Regarding `CO[Si](CCC1CCC2OC2C1)(OC)OC` (centres undefined), in experiment [6], the compound was classed as inactive. Also, in [5], the AC50 is 37.7 µM (active).

As to `Oc1ccc(Cl)cc1Cc1cc(Cl)ccc1O`, the outcome (in experiment [6]; with AR (gene 367)) was inactive. The half-maximal activity concentration (AC50) in experiment [8] is 11.5 µM (active); in experiment [4], 8.53 µM (active); in experiment [5] it was 17.7 µM (active).

For the compound `CCN(CCC#N)c1ccc(N=Nc2c(Cl)cc([N+](=O)[O-])cc2Cl)cc1`, the AC50 was 37.9 µM (active) in experiment [1]; 41.8 µM (active) in experiment [2]; 53.8 µM (active) in experiment [3]; 3.43 µM (active) in [8]; 3.41 µM (active) in experiment [4]. Moreover, the compound was classed as inactive in experiment [5].

On to `CCCCCCCCCCCCCOP(=O)(O)O`, for which the compound was classed as inactive in experiment [1], in experiment [6], in experiment [3], in experiment [8] and in experiment [4]. Besides, the AC50 in experiment [2] was 79.1 µM (active); in experiment [5], 48.7 µM (active).

Take `CCCCNc1ccc(NCCCC)c2c1C(=O)c1ccccc1C2=O`: the compound was classed as inactive in experiment [6].

With `CC(C)(C)c1ccc(-c2ccc(C(C)(C)C)cc2)cc1`, the compound was classed as inactive in experiment [1], in experiment [3], in [8], in [4] and in experiment [5].

With `O=C(Nc1ccccc1SSc1ccccc1NC(=O)c1ccccc1)c1ccccc1`, the compound was classed as inactive in experiment [6]. Moreover, the AC50 in experiment [5] was 77.7 µM (active).

With `CCCCC/C=C\C/C=C\CCCCCCCC(=O)OC`, the concentration at half-maximal activity (AC50) is 43.8 µM (active) in [1], 58.4 µM (active) in experiment [2] and 65.3 µM (active) in experiment [5]. Moreover, the compound was classed as inactive in experiment [3], in experiment [8] and in [4].

On to `COC(=O)c1c(C)cc(O)c(C)c1O`, for which the AC50 was 11.6 µM (active) in experiment [1] and 4.23 µM (active) in experiment [4]. Besides, the call in experiment [6], in experiment [3] and in [5] was inactive.

`C#CC1(O)CC[C@H]2[C@@H]3CCC4=CCCC[C@@H]4[C@H]3CC[C@@]21C` (some centres undefined): the outcome in experiment [6] was inactive.

Turning to `CC/C=C\C/C=C\C/C=C\CCCCCCCC(=O)O`, the AC50 in [1] is 28.7 µM (active). The compound was classed as inactive in experiment [2], in experiment [3], in experiment [8], in [4] and in experiment [5].

In the case of `O=S(=O)(O)c1ccccc1C=Cc1ccc(-c2ccc(C=Cc3ccccc3S(=O)(=O)O)cc2)cc1`, the AC50 in experiment [1] is 44.4 µM (active). For the same compound, the result in [2], in experiment [3], in experiment [4] and in experiment [5] was inactive.

As for `O=C(c1ccccc1)c1ccc(O)c(O)c1O`, in experiment [1], the AC50 was 2.12 µM (active). Moreover, the compound was classed as inactive in experiment [2] and in [3].

Consider `COc1ccc2nc(N)sc2c1`, for which the result in [6] and in [5] was inactive.

In general, AC50 refers to the concentration at which the activity in the assay is half-maximal.
